Screening results as filed in PubChem BioAssay.
This is a sample that favours compounds with a hit; in the whole collection about 19% have one here.
IL-1B inflam inh: qHTS for Inhibitors of Inflammasome Signaling: IL-1-beta AlphaLISA Primary Screen. THP-1 LPS/ATP IL-1B secretion, AlphaLISA, 16 h; active compounds read low. hit rate 4.7% among 360,000. activity change, % at 57.5 µM; in the data active = activity change below about -50%; inconclusive = mostly about -30% to -49%
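THP-1 cells pretreated 1 hr with compounds (up to 57.5 uM final), then stimulated with LPS (250 ng/mL final) plus ATP (1.25 mM final); secreted IL-1B measured by AlphaLISA after 16 hr, decreased signal indicating inhibition.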
DT40 TDP1 no CPT: qHTS for Inhibitors of human tyrosyl-DNA phosphodiesterase 1 (TDP1): qHTS in cells in absence of CPT | AID 686978, 2013 | hit rate 15% among 420,000 | Potency, µM (titrated, usually from 46.2 µM), for the others: at the top dose activity change, negative = growth inhibition, actives largely listed as inhibitors | DT40 Tdp1-/- hTDP1 cells, no CPT, ATP luminescence, 48 h; note: potency is the fitted concentration of half-maximal effect; nearly all actives have a fitted effect of over 55% in size
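Chicken DT40 Tdp1-/- cells stably complemented with human TDP1 were seeded at 400 cells/well with DMSO in place of 20 nM camptothecin. After compound pinning, cells grew at least 48 hr at 37 °C; viability read by CellTiter-Glo luminescence.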
ELG1 DNA repair: qHTS screen for small molecules that inhibit ELG1-dependent DNA repair in human embryonic kidney (HEK293T) cells expressing luciferase-tagged ELG1. AID 504467, 2011. HEK293T ELG1-luciferase reporter, luminescence, 16 h; DNA damage induced by 5-fluorouridine. Potency, µM (top dose mostly 46.1 µM), for inactives: top-dose activity change, negative = inhibition, actives largely listed as inhibitors. hit rate 2.3% among 330,000; note: potency is the fitted concentration of half-maximal effect; nearly all actives have a fitted effect of over 55% in size
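5-Fluorouridine DNA damage + compound/DMSO, 2,000 cells/well, 16 h, 37 °C/5% CO2. ONE-Glo, 30 min RT, luminescence. Readout = decrease in reporter signal.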
TDP1 inh: qHTS Assay for Inhibitors of Tyrosyl-DNA Phosphodiesterase (TDP1) | AID 485290, 2010 | Potency, µM (titrated, usually from 130 µM), for the others: top-dose activity change, negative = inhibition, actives largely listed as inhibitors | recombinant TDP1, AlphaScreen DNA substrate cleavage | hit rate 0.28% among 350,000; note: potency is the fitted concentration of half-maximal effect; nearly all actives have a fitted effect of over 40% in size
Target sequence (Q9NUW8 whole entry, looked up): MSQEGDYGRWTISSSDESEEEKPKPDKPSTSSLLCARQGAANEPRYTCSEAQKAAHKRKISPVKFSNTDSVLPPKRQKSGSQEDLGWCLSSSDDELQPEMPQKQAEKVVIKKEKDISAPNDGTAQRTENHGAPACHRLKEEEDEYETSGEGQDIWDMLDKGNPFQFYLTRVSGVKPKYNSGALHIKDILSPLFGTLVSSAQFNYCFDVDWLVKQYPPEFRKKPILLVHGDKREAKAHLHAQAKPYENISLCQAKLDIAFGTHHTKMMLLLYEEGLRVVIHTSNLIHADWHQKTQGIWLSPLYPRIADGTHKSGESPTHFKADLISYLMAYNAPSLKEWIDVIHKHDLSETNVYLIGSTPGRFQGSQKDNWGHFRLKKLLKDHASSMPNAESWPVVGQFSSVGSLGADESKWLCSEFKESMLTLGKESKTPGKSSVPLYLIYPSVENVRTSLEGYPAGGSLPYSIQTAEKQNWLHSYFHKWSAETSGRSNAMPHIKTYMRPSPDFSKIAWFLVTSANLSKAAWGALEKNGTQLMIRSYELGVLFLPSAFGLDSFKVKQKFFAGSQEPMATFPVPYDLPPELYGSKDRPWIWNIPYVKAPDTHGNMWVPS
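Here, a 5' biotin and 3' phosphotyrosine-FITC DNA oligonucleotide reports Tdp1 activity: intact substrate bridges AlphaScreen beads, while cleavage leaves a 3' phosphate and drops signal. All incubations at room temperature.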
Giardia kill: Small Molecules that selectively kill Giardia lamblia: qHTS. hit rate 0.15% among 340,000. Giardia lamblia trophozoite viability. activity change, % at 7.66 µM, hits read low. AID 540267, 2011; in the data active = activity change below about -80%; inconclusive = between about -30% and that limit;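 note: parasites exposed to compound for two days anaerobically before the ATP read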
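Viability, read as ATP luminescence: trophozoites at 100 cells/well, compound added, 48 hrs anaerobic at 37 deg C, then 15-30 min room-temperature development before reading.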
TDP1 cell CPT: qHTS for Inhibitors of human tyrosyl-DNA phosphodiesterase 1 (TDP1): qHTS in cells in presence of CPT; chicken DT40 Tdp1-/-;hTDP1 cells + 20 nM CPT, ATP luminescence, 48 h; Potency, µM (highest dose often 46.2 µM), for the others: top-dose activity change, negative = growth inhibition, hits mostly inhibitors; hit rate 12% among 420,000; AID 686979, 2013; note: potency is the fitted concentration of half-maximal effect; nearly all actives have a fitted effect of over 55% in size
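Chicken DT40 Tdp1-/- cells complemented with human TDP1, 400 cells/well, exposed to compounds plus 20 nM camptothecin for at least 48 h at 37 C; viability read as ATP content by CellTiter-Glo luminescence.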
* marks the source's active call; other numbers are inactive results; i = inactive; u = inconclusive; x = no result shown; [ ] = remark or other dose. Unless noted, calls come from the whole dose curve; as a rule, active = well fitted curve in the direction sought with a large enough effect; inconclusive = small, poorly fitted or top-dose-only effect, or another doubt; inactive = no such curve, though single readings can be large; an effect the other way counts as inactive or inconclusive. % is set by controls: 0 for no effect and ±100 for the full control effect.

SMILES | IL-1B inflam inh | DT40 TDP1 no CPT | ELG1 DNA repair | TDP1 inh | Giardia kill | TDP1 cell CPT
O=C(Nc1nnc2n1CCS2)c1cc(C(F)(F)F)cc(C(F)(F)F)c1 | x | 4.61µM* | x | 6.6% | x | 5.8µM*
O=C(Nc1cccc(Cl)c1)Nc1cc(S(=O)(=O)N2CCOCC2)ccc1N1CCCC1 | -60.1* | 23.1µM* | -18.8% | 1.8% | 6.9 | 14.6µM*
CCc1ccccc1Nc1nc2cc(Cl)c(Cl)cc2nc1-n1nc(C)cc1C | x | 6.3% | x | 0.0% | x | -16.7%
O=C(NCCc1c[nH]c2ccccc12)c1cc([N+](=O)[O-])cc([N+](=O)[O-])c1 | 15.5 | -8.6% | 6.0% | x | -10.4 | u
CCOc1cccc(C2C(C(=O)c3ccc(C)o3)=C(O)C(=O)N2c2nnc(C)s2)c1 (centres undefined) | -5.0 | -19.1% | x | x | -9.0 | -2.4%
COc1ccc(Cn2c(SCC#N)nc3ccc(N4CCOCC4)cc3c2=O)cc1 | -10.5 | u | u | 2.5% | -13.3 | u
COc1ccc(/C=C/C(=O)N2CCCc3ccccc32)c(OC)c1 | u | u | u | x | -9.5 | u
CCOc1ccc(NC(=O)Cn2c(=O)oc3cc(S(=O)(=O)NC4CCCC4)ccc32)cc1 | x | 11.6µM* | x | 3.9% | x | 14.6µM*
COc1ccc(-c2cc(C(F)(F)F)nc(NCCc3ccccc3)n2)cc1OC | x | -24.9% | x | 0.0% | x | -15.9%
Nc1nc(N)c2ncn(C3C=CC(CO)C3)c2n1 (centres undefined) | 16.4 | 9.2µM* | x | x | x | 6.51µM*
Cc1ccccc1C(=O)NC(=S)N(CCO)Cc1ccccc1 | -9.3 | -25.1% | -3.4% | x | 12.5 | 2.9%
CCN1C(=O)CC(c2ccccc2)CC1=O | 3.0 | -4.1% | 18.9% | -0.4% | 6.8 | 1.9%
COCCNc1nc(NCCCN(C)C)c2sccc2n1 | -7.7 | -13.4% | x | x | x | -12.2%
O=C(CC(Nc1ccc(Cl)cc1)C(=O)O)c1ccccc1 (centres undefined) | -7.5 | -26.4% | u | 5.0% | 2.4 | 20.6µM*
Cc1cccc(NC(=O)c2ccc(N3C(=O)C4C5C=CC(C6CC56)C4C3=O)cc2)c1 (centres undefined) | 5.6 | u | 8.2µM* | 2.6% | -6.9 | u
COc1ccc(-c2oc3ncn(CCN4CCOCC4)c(=N)c3c2-c2ccc(OC)cc2)cc1 | -53.4* | 13µM* | 20.6µM* | 0.0% | 21.9 | 16.4µM*
COc1cc(C(O)c2nc(-c3cc(F)cc(F)c3)cs2)ccc1F (centres undefined) | 17.3 | 14.6µM* | x | x | x | 23.1µM*
CN(C)c1ccc(/C=C/c2cc[n+]([O-])cc2)cc1 | x | x | u | 1.9% | x | x
Cc1ccc(N2CCC3CC2c2cc(-c4ccc(C(F)(F)F)cc4)ccc23)cc1 (centres undefined) | 48.5 | 16.4µM* | x | x | x | u
Cc1ccc(N2CC(=O)Nc3c(oc4nc(-c5ccccc5)cc(C)c34)C2=O)cc1 | 2.1 | -24.4% | 16.2% | x | 24.7 | -4.7%
COC(=O)Nc1cc(C)nc2ccccc12 | 14.9 | -20.5% | 1.5% | -5.9% | -22.8 | -16.0%
COc1ccc(-c2cc(N)n(S(=O)(=O)c3ccc(F)cc3)n2)cc1OC | 2.7 | 11.6µM* | 5.8µM* | 3.9% | -10.9 | 18.4µM*
CCn1c2ccccc2c2cc(CN3CCN(Cc4ccc(Br)cc4)CC3)ccc21 | x | 14.6µM* | x | -5.7%[12.3 µM] | x | 18.4µM*
COc1ccc(NC(=O)/C(C#N)=C/c2ccc(OCc3ccccc3F)cc2)cc1 | 3.4 | -6.6% | 12.1% | 0.0% | 0.6 | 4.3%
CC(=O)c1ccc(-c2cnc3c(NC=O)cc(-c4cccc(C(=O)N(C)C)c4)cn23)cc1 | 8.5 | 7.31µM* | x | x | x | 5.17µM*
